PubChem BioAssay
The source made the active and inactive calls.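 Rule for the calls, unless noted: active = compounds lowering colon cancer cell viability after pretreatment blocking the GSK3B kinase; inactive = the rest.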

Key:
[1] = stimulators of insulin release from INS-1E, primary screen, cell-based, 5 mM glucose, NPC library (AID 1117329;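 active = compound raises insulin release from rat beta cells at 5 mM glucose, no numeric limit stated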); conditions: rat INS-1E insulin secretion, at 10 µM, stronger effect = higher value
[2] = growth inhibition of GSK3B-pretreated HCT116 cells – cell-based, CellTiter-Glo, 0.2 to 20 µM (AID 1117336); conditions: HCT116 viability after GSK3B inhibitor, at 20 µM, stronger effect = higher value
[3] = inhibition of endothelial tube formation, primary screen, imaging, VEGF stimulated, CD31 staining, tube area, NPC library (AID 1117340;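 active = compound that reduces growth-factor-driven endothelial tube area in a mixed cell culture, no cutoff stated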); conditions: VEGF-stimulated ADSC/ECFC co-culture, at 10 µM, stronger effect = higher value
[4] = GLP1 release stimulators, primary, NCI-H716, NPC library (AID 1117341;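 active = compound raises GLP1 secretion from the human gut endocrine cells, with no numeric limit stated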); conditions: NCI-H716 cells, at 10 µM, stronger effect = higher value
[5] = HCT116 colon cancer cell growth inhibition, primary screen, CellTiter-Glo luminescence, NPC library (AID 1117342;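 active = compounds that lower survival of HCT116 colon cancer cells in the luminescence readout, no numeric limit stated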); conditions: at 20 µM (top of the series)
[6] = reduced SW480 viability measured with CellTiter-Glo, NPC library, primary (AID 1117343;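 active = compounds that lower viability of the colon cancer cells in the luminescence readout, with no numeric limit stated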); conditions: CellTiter-Glo luminescence; at 20 µM (top of the series)
[7] = NPC library primary testing for decreased DLD-1 cell viability via CellTiter-Glo (AID 1117346;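 active = compounds that lower survival of DLD-1 colon cancer cells in the luminescence readout, no cutoff given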); conditions: DLD-1 viability, CellTiter-Glo luminescence; at 20 µM (top of the series)
[8] = biological target: 6-phosphogluconate dehydrogenase, decarboxylating (Homo sapiens) (UniProt P52209); assay: inhibition of human phosphogluconate dehydrogenase – biochemical, recombinant enzyme, NADPH absorbance, primary screen (AID 1159550;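 active = at least 20% inhibition of 6-phosphogluconate dehydrogenase activity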); conditions: recombinant 6PGD, NADPH absorbance 341 nm; at 10 µM; stronger effect = higher value
6-phosphogluconate dehydrogenase, decarboxylating (Homo sapiens), sequence (P52209 whole entry, looked up): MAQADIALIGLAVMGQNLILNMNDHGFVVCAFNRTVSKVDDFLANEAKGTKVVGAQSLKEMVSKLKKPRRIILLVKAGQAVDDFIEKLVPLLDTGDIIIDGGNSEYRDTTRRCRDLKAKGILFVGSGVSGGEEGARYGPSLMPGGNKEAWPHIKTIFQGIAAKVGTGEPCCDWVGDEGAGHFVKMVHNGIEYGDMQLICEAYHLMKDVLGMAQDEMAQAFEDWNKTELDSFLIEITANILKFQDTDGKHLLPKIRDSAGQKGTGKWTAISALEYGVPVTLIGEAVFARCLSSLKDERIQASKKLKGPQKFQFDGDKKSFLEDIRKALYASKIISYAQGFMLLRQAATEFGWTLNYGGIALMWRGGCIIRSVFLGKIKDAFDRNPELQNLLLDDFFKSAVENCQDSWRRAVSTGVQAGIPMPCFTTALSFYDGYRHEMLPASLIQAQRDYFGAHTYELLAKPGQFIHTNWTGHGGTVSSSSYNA

[9] = EMT-state selective cytotoxicity in co-culture – imaging, PC-3E GFP, TEM4-18 mCherry, primary screen (AID 1345086;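 active = compounds killing one labelled cell type while sparing the other, by normalised counts and ratio limits, not self-fluorescent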;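 for all read-outs here: cells exposed to compound for 72 h before imaging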;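 for red/green cell ratio (normalised): normalised mesenchymal count divided by normalised epithelial count so high means epithelial killing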); conditions: PC-3E GFP / TEM4-18 mCherry co-culture, imaging cell counts, at 1 µM; for red/green cell ratio (normalised): actives lie on both sides, counts scaled to control wells, 1 = unselective
[10] = measured here: epithelial PC-3E GFP cell survival
[11] = measured here: mesenchymal TEM4-18 mCherry cell survival

Cc1c(NC(C)C)c(=O)n(-c2ccccc2)n1C
0.91: normalised cell number [9, 10]
active: GLP1 secretion stimulation [4] -0.1%
inactive: insulin secretion stimulation [1] 0.4% | viability decrease [2] 3.8% | tube area decrease [3] 4% | inhibition of viability [5] -11% | viability decrease (inhibition) [6] -10% | viability decrease (inhibition) [7] -1.3% | inhibition [8] 16.7% | red/green cell ratio (normalised) [9] 0.88
0.8: normalised cell number [9, 11]

O=C1OCCN1/N=C/c1ccc([N+](=O)[O-])o1
1.11: normalised cell number [9, 11]
0.95: normalised cell number [9, 10]
inactive: insulin secretion stimulation [1] -3% | viability decrease [2] 24.6% | tube area decrease [3] -8.5% | GLP1 secretion stimulation [4] 5.7% | inhibition of viability [5] 12.3% | viability decrease (inhibition) [7] 25.6% | inhibition [8] 12.5% | red/green cell ratio (normalised) [9] 1.17
active: viability decrease (inhibition) [6] 74.9%

NC(=O)c1ccc([N+](=O)[O-])cc1Cl
0.87: normalised cell number [9, 10]
inactive: insulin secretion stimulation [1] -2.1% | viability decrease [2] -0.35% | tube area decrease [3] -35.4% | GLP1 secretion stimulation [4] 0% | inhibition of viability [5] 42.7% | viability decrease (inhibition) [6] 32.9% | viability decrease (inhibition) [7] 3.8% | inhibition [8] 10.9% | red/green cell ratio (normalised) [9] 1.37
1.19: normalised cell number [9, 11]

Cc1cc(N)c2ccccc2[n+]1CCCCCCCCCC[n+]1c(C)cc(N)c2ccccc21
active: viability decrease [2] 85.5% | tube area decrease [3] 106% | inhibition of viability [5] 74.9% | viability decrease (inhibition) [6] 83% | viability decrease (inhibition) [7] 85.1%
1: normalised cell number [9, 11]
1.15: normalised cell number [9, 10]
inactive: insulin secretion stimulation [1] -0.4% | GLP1 secretion stimulation [4] -0.6% | inhibition [8] 4.29% | red/green cell ratio (normalised) [9] 0.87

NS(=O)(=O)c1cc2c(cc1Cl)NC(CSCc1ccccc1)=NS2(=O)=O
1.28: normalised cell number [9, 11]
1.02: normalised cell number [9, 10]
inactive: insulin secretion stimulation [1] 0% | viability decrease [2] -14.2% | tube area decrease [3] 5% | GLP1 secretion stimulation [4] 0.4% | inhibition of viability [5] -3.3% | viability decrease (inhibition) [6] 0.9% | viability decrease (inhibition) [7] -17.1% | inhibition [8] -3.14% | red/green cell ratio (normalised) [9] 1.25

CNC1(C)C2CCC(C2)C1(C)C (centres undefined)
inactive: insulin secretion stimulation [1] 3.5% | viability decrease [2] -6% | tube area decrease [3] -1.8% | GLP1 secretion stimulation [4] 4.9% | inhibition of viability [5] 15.7% | viability decrease (inhibition) [6] 8.7% | viability decrease (inhibition) [7] 1.8% | inhibition [8] -9.67% | red/green cell ratio (normalised) [9] 0.89
1.09: normalised cell number [9, 10]
0.97: normalised cell number [9, 11]

CC(NCCC(c1ccccc1)c1ccccc1)c1ccccc1 (centres undefined)
inactive: insulin secretion stimulation [1] 4.5% | tube area decrease [3] 15.4% | GLP1 secretion stimulation [4] -2.1% | inhibition [8] 4.5% | red/green cell ratio (normalised) [9] 0.89
0.86: normalised cell number [9, 11]
active: viability decrease [2] 99.5% | inhibition of viability [5] 99.3% | viability decrease (inhibition) [6] 102% | viability decrease (inhibition) [7] 89%
0.97: normalised cell number [9, 10]

NC(=O)c1ccccc1O
0.98: normalised cell number [9, 10]
0.94: normalised cell number [9, 11]
inactive: insulin secretion stimulation [1] -0.8% | viability decrease [2] 5.6% | tube area decrease [3] -13.1% | GLP1 secretion stimulation [4] 0.3% | inhibition of viability [5] 10.6% | viability decrease (inhibition) [6] 27.7% | viability decrease (inhibition) [7] 0.25% | inhibition [8] -8.81% | red/green cell ratio (normalised) [9] 0.96

O=C1C(=O)c2ccccc2C(O)=C1C1CCC(c2ccc(Cl)cc2)CC1 (centres undefined)
1.07: normalised cell number [9, 10]
0.98: normalised cell number [9, 11]
active: viability decrease [2] 96.3% | tube area decrease [3] 69.9% | inhibition of viability [5] 97.1% | viability decrease (inhibition) [6] 144% | viability decrease (inhibition) [7] 99%
inactive: insulin secretion stimulation [1] 1.1% | GLP1 secretion stimulation [4] 1.4% | inhibition [8] 5.16% | red/green cell ratio (normalised) [9] 0.91

CC(=O)NO
active: GLP1 secretion stimulation [4] 10.8% | viability decrease (inhibition) [6] 69.2% | viability decrease (inhibition) [7] 56%
1.18: normalised cell number [9, 11]
inactive: insulin secretion stimulation [1] 5.1% | viability decrease [2] 30.9% | tube area decrease [3] 11.1% | inhibition of viability [5] 10.6% | inhibition [8] -9.51% | red/green cell ratio (normalised) [9] 1.09
1.08: normalised cell number [9, 10]

CCN(CC)CCOC(=O)C(Cc1cccc2ccccc12)CC1CCCO1 (centres undefined)
0.99: normalised cell number [9, 10]
1.06: normalised cell number [9, 11]
active: GLP1 secretion stimulation [4] 8.3%
inactive: insulin secretion stimulation [1] 7.9% | viability decrease [2] -120% | tube area decrease [3] -1.6% | inhibition of viability [5] 26.1% | viability decrease (inhibition) [6] 37.7% | viability decrease (inhibition) [7] 2.6% | inhibition [8] -4.35% | red/green cell ratio (normalised) [9] 1.07

O=C(OCc1ccccc1)c1ccccc1
1.11: normalised cell number [9, 11]
inactive: insulin secretion stimulation [1] 0.7% | viability decrease [2] -5.3% | tube area decrease [3] 5.6% | GLP1 secretion stimulation [4] -2.6% | inhibition of viability [5] 10.4% | viability decrease (inhibition) [6] -12.6% | viability decrease (inhibition) [7] -9.1% | inhibition [8] -0.0939% | red/green cell ratio (normalised) [9] 0.83
1.34: normalised cell number [9, 10]

C=Cc1c(C)c2cc3[nH]c(cc4nc(cc5nc(cc1[nH]2)C(C)=C5CCC(=O)O)C(CCC(=O)O)=C4C)c(C)c3C=C
active: GLP1 secretion stimulation [4] 117% | inhibition of viability [5] 73.5% | viability decrease (inhibition) [6] 120% | viability decrease (inhibition) [7] 93%
0.8: normalised cell number [9, 10]
0.95: normalised cell number [9, 11]
inactive: insulin secretion stimulation [1] -1.6% | viability decrease [2] 37.8% | tube area decrease [3] -597% | inhibition [8] 16.8% | red/green cell ratio (normalised) [9] 1.18

CCCCCCOc1ccccc1C(N)=O
inactive: insulin secretion stimulation [1] -0.6% | viability decrease [2] -31.8% | tube area decrease [3] -2.6% | GLP1 secretion stimulation [4] -2.8% | inhibition of viability [5] 19.5% | viability decrease (inhibition) [6] 36.2% | viability decrease (inhibition) [7] 11.6% | inhibition [8] -1.25% | red/green cell ratio (normalised) [9] 1
0.94: normalised cell number [9, 10] | normalised cell number [9, 11]
